Laboratory results: PubChem BioAssay
For some assays here: Potency and affinity values are given separately. Activity calls are given as the source filed them. Unless noted, how the calls were made is not given here.

What was measured:
[1] = antimalarial activity against Dd2 strain (AID 2302;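 active means growth inhibition above 50% at the single 2 µM test dose, taken to imply half-maximal potency below 2 µM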;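 further: 0% = DMSO untreated growth and 100% = chloroquine plus artemisinin killed control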); conditions: P. falciparum Dd2 in RBCs, LDH growth readout, 72 h; at 2 µM; active compounds read high
[2] = HepG2 cytotoxicity, primary screen, cytotoxicity control for P. falciparum antimalarial project, cell-based, ATP luminescence (AID 2303;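 active means inhibition above 50%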;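 further: 0% = DMSO wells and 100% = digitonin-killed cells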); conditions: HepG2 viability, 24-48 h, at 10 µM, active compounds read high
[3] = molecular target: L-lactate dehydrogenase (Plasmodium falciparum (isolate CDC / Honduras)) (UniProt Q27743); assay: PfLDH activity inhibition – cell lysate, 3D7 strain, counter-screen for P. falciparum growth inhibition project (AID 2304);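 further: 0% = vehicle and 100% = reference inhibitor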; conditions: P. falciparum 3D7 crude extract, LDH APAD/NBT absorbance; at 2 µM; active compounds read high
Chain of L-lactate dehydrogenase (Plasmodium falciparum (isolate CDC / Honduras)) (Q27743 whole entry, looked up): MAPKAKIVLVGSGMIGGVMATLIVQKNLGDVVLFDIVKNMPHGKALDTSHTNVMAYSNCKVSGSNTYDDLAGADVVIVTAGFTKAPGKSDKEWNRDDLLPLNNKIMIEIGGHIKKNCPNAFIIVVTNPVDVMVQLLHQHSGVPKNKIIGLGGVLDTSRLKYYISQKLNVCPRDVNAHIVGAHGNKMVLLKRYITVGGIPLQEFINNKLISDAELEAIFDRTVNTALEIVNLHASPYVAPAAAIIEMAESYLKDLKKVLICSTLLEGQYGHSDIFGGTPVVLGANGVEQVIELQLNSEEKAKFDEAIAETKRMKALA

[4] = inhibition of 3D7 malaria parasite growth – strain 3D7 (AID 2306);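 further: 0% = DMSO wells and 100% = chloroquine plus artemisinin control wells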; conditions: P. falciparum 3D7 erythrocytic growth, LDH absorbance, 72 h; at 2 µM; active compounds read high
[5] = molecular target: Calcium-dependent protein kinase 1 (Plasmodium falciparum (isolate 3D7)) (UniProt P62344); assay: PfCDPK1 kinase inhibitors, biochemical, TCAMS library (AID 1159585; cut-off not given, nearly all actives have IC50 up to about 0.98 µM;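 further: inhibitors leave more ATP so luminescence rises with inhibition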); conditions: recombinant PfCDPK1, Kinase-Glo ATP depletion luminescence
Chain of Calcium-dependent protein kinase 1 (Plasmodium falciparum (isolate 3D7)) (P62344 whole entry, looked up): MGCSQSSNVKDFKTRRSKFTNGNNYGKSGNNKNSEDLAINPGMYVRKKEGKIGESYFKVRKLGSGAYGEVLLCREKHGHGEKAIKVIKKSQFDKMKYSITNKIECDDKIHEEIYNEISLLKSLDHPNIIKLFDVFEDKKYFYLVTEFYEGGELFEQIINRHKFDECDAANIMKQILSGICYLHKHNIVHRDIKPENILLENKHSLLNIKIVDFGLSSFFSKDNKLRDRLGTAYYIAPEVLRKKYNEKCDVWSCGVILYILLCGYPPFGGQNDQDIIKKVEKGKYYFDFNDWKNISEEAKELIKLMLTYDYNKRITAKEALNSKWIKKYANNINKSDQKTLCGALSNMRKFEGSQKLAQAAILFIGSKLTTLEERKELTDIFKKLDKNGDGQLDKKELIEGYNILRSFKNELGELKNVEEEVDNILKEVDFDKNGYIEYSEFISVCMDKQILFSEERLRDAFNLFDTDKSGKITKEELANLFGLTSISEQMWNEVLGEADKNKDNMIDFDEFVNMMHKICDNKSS

[6] = molecular target: Plasmodium falciparum protein kinase 6 (PK6, PF3D7_1337100) (UniProt Q8IDW1); assay: PfPK6 kinase inhibitors, biochemical, TCAMS library (AID 1159586); conditions: recombinant PfPK6, Kinase-Glo ATP depletion luminescence
Chain of Plasmodium falciparum protein kinase 6 (PK6, PF3D7_1337100) (Q8IDW1 1-305): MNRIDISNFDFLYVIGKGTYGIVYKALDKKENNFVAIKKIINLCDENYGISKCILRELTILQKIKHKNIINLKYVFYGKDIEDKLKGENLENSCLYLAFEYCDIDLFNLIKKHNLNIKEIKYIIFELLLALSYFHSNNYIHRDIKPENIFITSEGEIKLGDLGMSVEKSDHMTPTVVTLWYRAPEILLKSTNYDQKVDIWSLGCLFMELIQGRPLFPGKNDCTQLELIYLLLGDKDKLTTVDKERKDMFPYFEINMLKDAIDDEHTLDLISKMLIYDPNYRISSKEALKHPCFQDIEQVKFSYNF

[7] = molecular target: Protein kinase 7 (PK7), Plasmodium falciparum 3D7 (PF3D7_0213400) (UniProt Q7YTF7); assay: inhibition of Plasmodium PK7 catalytic activity – biochemical, TCAMS antimalarial set, Kinase-Glo luminescence (AID 1159587); conditions: recombinant PfPK7, Kinase-Glo ATP depletion luminescence
Chain of Protein kinase 7 (PK7), Plasmodium falciparum 3D7 (PF3D7_0213400) (Q7YTF7 1-343): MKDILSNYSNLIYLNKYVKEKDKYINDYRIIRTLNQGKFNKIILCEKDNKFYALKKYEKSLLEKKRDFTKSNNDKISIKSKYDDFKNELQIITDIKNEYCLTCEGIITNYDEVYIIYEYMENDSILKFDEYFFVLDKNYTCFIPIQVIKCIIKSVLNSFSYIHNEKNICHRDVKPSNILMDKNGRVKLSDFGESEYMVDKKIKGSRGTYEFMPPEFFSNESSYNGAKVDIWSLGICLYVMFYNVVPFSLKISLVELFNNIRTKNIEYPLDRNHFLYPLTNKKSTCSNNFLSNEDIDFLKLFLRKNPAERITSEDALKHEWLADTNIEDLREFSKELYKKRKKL

[8] = molecular target: Calcium-dependent protein kinase 4 (Plasmodium falciparum (isolate 3D7)) (UniProt Q8IBS5); assay: PfCDPK4 kinase inhibitors, biochemical, TCAMS library (AID 1159588; cut-off not given, nearly all actives have IC50 up to about 0.91 µM); conditions: recombinant PfCDPK4, Kinase-Glo ATP depletion luminescence
Chain of Calcium-dependent protein kinase 4 (Plasmodium falciparum (isolate 3D7)) (Q8IBS5 whole entry, looked up): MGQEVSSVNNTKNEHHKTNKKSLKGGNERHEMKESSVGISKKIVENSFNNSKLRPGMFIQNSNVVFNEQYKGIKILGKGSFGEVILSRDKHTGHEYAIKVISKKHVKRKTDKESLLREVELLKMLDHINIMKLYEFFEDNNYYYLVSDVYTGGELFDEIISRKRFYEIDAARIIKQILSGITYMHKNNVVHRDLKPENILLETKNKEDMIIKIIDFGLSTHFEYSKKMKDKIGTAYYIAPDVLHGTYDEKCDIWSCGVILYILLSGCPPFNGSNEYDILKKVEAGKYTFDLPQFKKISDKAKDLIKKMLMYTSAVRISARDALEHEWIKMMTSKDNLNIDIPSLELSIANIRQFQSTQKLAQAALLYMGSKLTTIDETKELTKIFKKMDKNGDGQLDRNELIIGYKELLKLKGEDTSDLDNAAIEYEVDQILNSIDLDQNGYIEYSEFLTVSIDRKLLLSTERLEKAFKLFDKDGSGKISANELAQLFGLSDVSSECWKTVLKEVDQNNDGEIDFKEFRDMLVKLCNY

NC(CC1CC(=O)N1CC(=O)O)C(=O)O (configuration not stated)
inactive: growth inhibition [1] -3% | inhibition [3] -5% | outcome [5] | outcome [6] | outcome [7] | outcome [8]
active: inhibition [2] 56% | growth inhibition [4] 95%

COCCn1c(Sc2ncnc3sccc23)nc2ccccc21
active: growth inhibition [1] 72% | growth inhibition [4] 95%
inactive: inhibition [2] -8% | inhibition [3] -6% | outcome [5] | outcome [6] | outcome [7] | outcome [8]

CCCCN=C(N)c1ccc(OCCCCCOc2ccc(C(N)=NCCCC)cc2)cc1
inactive: inhibition [2] 19% | inhibition [3] -4% | outcome [5] | outcome [6] | outcome [7] | outcome [8]
active: growth inhibition [1] 99% | growth inhibition [4] 99%

Cc1cccc2[nH]c(-c3ccc(-c4cccc(CN5CC(C)OC(C)C5)c4)s3)nc12 (configuration not stated)
active: growth inhibition [1] 79% | growth inhibition [4] 98%
inactive: inhibition [2] 6% | inhibition [3] -5% | outcome [5] | outcome [6] | outcome [7] | outcome [8]

Cc1nn(C)c(C)c1CN(Cc1nc(-c2cccc(Oc3ccccc3)c2)oc1C)C1CC1
active: growth inhibition [1] 98% | growth inhibition [4] 101%
inactive: inhibition [2] 7% | inhibition [3] 0% | outcome [5] | outcome [6] | outcome [7] | outcome [8]

CN(C)Cc1cccc(-c2ccc(Nc3nccc(NCC(O)c4ccccc4)n3)cc2)c1 (configuration not stated)
inactive: inhibition [3] 1% | outcome [5] | outcome [6] | outcome [7] | outcome [8]
active: growth inhibition [1] 77% | inhibition [2] 75% | growth inhibition [4] 100%

CC[C@H](NC(=O)c1c(CN2CCC(N3CCCCC3)CC2)c(-c2ccccc2)nc2cc(O)ccc12)c1ccccc1
inactive: growth inhibition [1] 13% | inhibition [2] 15% | inhibition [3] 2% | outcome [5] | outcome [6] | outcome [7] | outcome [8]
active: growth inhibition [4] 94%

COc1ccc2nc(-c3ccccc3)cc(NCCN(C)C)c2c1
active: growth inhibition [4] 101%
inactive: growth inhibition [1] 23% | inhibition [2] -1% | inhibition [3] -3% | outcome [5] | outcome [6] | outcome [7] | outcome [8]

O=C(C=Cc1ccc(Cl)c(Cl)c1)NCCCCCN1CCCC(CCCNC(=O)c2sc3ccccc3c2Cl)C1 (configuration not stated)
inactive: growth inhibition [1] 32% | inhibition [3] -3% | outcome [5] | outcome [6] | outcome [7] | outcome [8]
active: inhibition [2] 82% | growth inhibition [4] 88%

COc1cc(CN2CCC(CO)(Cc3cccc(C(F)(F)F)c3)CC2)c(Cl)cc1O
active: growth inhibition [1] 64% | growth inhibition [4] 99%
inactive: inhibition [2] 12% | inhibition [3] 6% | outcome [5] | outcome [6] | outcome [7] | outcome [8]

c1ccc(Oc2ccc(Nc3ccnc4cc(-c5csc(CN6CCCCC6)n5)ccc34)cc2)nc1
active: growth inhibition [1] 95% | growth inhibition [4] 100%
inactive: inhibition [2] 22% | inhibition [3] -7% | outcome [5] | outcome [6] | outcome [7] | outcome [8]

CCN1CCC(N(Cc2ccc(-c3ccc(C(F)(F)F)cc3)cc2)C(=O)Cn2c(CCc3cccc(F)c3F)cc(=O)c3c2CCC3)CC1
inactive: inhibition [2] 49% | inhibition [3] -1% | outcome [5] | outcome [6] | outcome [7] | outcome [8]
active: growth inhibition [1] 85% | growth inhibition [4] 89%

CCCN1CCN(CCCNC(=O)c2cc3c(-c4ccc(Cl)cc4)nn(C)c3s2)CC1
active: growth inhibition [4] 88%
inactive: growth inhibition [1] 20% | inhibition [2] 46% | inhibition [3] -3% | outcome [5] | outcome [6] | outcome [7] | outcome [8]

Cc1[nH]c(C)c(-c2ccc(CCc3cccc(C(F)(F)F)c3)nc2)c(=O)c1Cl
inactive: inhibition [2] 28% | inhibition [3] -2% | outcome [5] | outcome [6] | outcome [7] | outcome [8]
active: growth inhibition [1] 97% | growth inhibition [4] 99%

CCCCCCN1CCN(Cc2cccc(NC(=O)c3cc4ccccc4o3)c2)CC1
inactive: inhibition [2] 20% | inhibition [3] 3% | outcome [5] | outcome [6] | outcome [7] | outcome [8]
active: growth inhibition [1] 83% | growth inhibition [4] 93%

Cc1cc(NC(=O)Nc2ccc3ccn(C)c3c2)c2ccccc2n1
active: growth inhibition [1] 69% | growth inhibition [4] 102%
inactive: inhibition [2] 11% | inhibition [3] -1% | outcome [5] | outcome [6] | outcome [7] | outcome [8]

Cc1cccc2[nH]c(-c3cccc(-c4ccc(NC(=O)C5CCN(C)CC5)cc4)c3)nc12
active: growth inhibition [1] 100% | growth inhibition [4] 101%
inactive: inhibition [2] 16% | inhibition [3] 3% | outcome [5] | outcome [6] | outcome [7] | outcome [8]

Cc1cc(=O)c2cc(-c3ccc(OC(F)(F)F)cc3)ccc2[nH]1
active: growth inhibition [1] 95% | growth inhibition [4] 96%
inactive: inhibition [2] -3% | inhibition [3] 3% | outcome [5] | outcome [6] | outcome [7] | outcome [8]

CN(c1ccccc1C(=O)Nc1cc(Cl)ccc1Oc1ccccc1)S(=O)(=O)c1ccccc1
active: growth inhibition [4] 99%
inactive: growth inhibition [1] 42% | inhibition [2] 47% | inhibition [3] 7% | outcome [5] | outcome [6] | outcome [7] | outcome [8]
